Laboratory results reported in the supplement of paper PMC11732987, “Enantioselective OTUD7B fragment discovery through chemoproteomics screening and high-throughput optimisation” (Communications Chemistry, 2025).

Key:
Experiment in all cases: log2 ratio of Biotin-Ahx-Ub-VS probe labelling (fragment/DMSO); higher = less target engagement (more negative = stronger competition), active = hit call of the paper (q ≤ 0.05, log2 ratio ≤ -1)
Conditions in all cases: compound concentration: 200 uM; treatment time: 3 h
ALG13 = biological target: T1, ALG13 (UniProt Q9NP73)
T1 sequence (whole entry): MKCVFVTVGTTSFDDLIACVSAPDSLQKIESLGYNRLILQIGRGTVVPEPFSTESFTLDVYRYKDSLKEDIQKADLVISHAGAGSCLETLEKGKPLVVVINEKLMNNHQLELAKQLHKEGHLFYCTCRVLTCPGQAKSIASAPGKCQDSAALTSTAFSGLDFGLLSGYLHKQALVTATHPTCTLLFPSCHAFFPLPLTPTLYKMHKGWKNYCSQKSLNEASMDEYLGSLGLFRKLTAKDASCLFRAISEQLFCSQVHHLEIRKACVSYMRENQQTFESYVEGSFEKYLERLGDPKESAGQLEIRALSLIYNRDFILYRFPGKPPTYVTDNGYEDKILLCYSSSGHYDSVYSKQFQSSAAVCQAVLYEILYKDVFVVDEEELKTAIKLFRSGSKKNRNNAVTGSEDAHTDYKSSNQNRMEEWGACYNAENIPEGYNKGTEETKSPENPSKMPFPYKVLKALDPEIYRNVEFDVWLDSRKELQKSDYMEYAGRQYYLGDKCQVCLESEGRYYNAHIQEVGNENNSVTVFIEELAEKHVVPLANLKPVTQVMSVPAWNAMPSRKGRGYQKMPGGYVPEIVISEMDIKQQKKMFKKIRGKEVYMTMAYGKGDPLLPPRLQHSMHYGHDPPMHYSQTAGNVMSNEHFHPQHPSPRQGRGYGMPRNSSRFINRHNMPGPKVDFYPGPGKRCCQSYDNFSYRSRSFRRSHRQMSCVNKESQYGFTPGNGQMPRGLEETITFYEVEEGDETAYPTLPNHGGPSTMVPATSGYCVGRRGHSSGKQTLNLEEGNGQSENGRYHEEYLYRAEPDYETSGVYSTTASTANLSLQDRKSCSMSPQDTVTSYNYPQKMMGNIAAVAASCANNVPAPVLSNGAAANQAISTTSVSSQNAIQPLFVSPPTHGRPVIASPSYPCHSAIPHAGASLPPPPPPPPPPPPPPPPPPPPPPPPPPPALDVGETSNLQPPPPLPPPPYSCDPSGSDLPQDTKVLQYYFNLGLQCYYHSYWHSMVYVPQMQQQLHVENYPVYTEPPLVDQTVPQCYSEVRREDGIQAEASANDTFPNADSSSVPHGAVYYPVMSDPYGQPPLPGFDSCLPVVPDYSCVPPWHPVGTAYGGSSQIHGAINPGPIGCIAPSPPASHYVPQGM
Outline: (§1)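 HEK293T lysate (495 µg per sample, in Tris/CHAPS/IGEPAL buffer with protease inhibitors) was treated in triplicate with fragment at 200 µM or with DMSO for 3 h. It was then treated with Biotin-Ahx-Ub-VS (0.5 µM final) for 1 h. Labelled DUBs were NeutrAvidin-enriched, digested with LysC and trypsin, and run by diaPASEF LC-MS/MS. Spectronaut label-free quantities were global-median-normalised. Values are average log2 ratios fragment/DMSO by unpaired t-test, using proteins with ≥2 unique peptides.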

ATXN3 = ATXN3 (UniProt P54252)
Outline: as §1

BAP1 = biological target: T2, BAP1 (UniProt Q92560)
T2 sequence (whole entry): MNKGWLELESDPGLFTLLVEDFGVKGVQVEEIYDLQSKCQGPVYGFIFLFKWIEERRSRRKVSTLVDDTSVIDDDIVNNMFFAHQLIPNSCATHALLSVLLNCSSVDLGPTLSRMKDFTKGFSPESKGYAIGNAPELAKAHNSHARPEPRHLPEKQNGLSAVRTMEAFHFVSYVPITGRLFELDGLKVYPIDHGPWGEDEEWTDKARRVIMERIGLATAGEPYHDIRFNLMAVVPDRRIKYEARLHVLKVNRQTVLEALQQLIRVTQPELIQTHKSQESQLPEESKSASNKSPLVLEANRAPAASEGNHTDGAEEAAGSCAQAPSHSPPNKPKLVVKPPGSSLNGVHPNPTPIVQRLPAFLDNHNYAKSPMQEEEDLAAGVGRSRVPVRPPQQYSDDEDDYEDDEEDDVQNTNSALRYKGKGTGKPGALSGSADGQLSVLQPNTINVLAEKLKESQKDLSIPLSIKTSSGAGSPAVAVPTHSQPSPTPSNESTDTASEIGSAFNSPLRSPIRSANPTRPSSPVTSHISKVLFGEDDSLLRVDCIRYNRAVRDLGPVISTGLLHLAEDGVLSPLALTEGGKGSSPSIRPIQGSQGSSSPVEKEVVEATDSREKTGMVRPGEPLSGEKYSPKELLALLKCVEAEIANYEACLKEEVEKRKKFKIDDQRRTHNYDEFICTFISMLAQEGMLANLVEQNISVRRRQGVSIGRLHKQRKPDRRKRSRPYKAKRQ
Outline: as §1

EIF3F = EIF3F (UniProt O00303)
Outline: as §1

EIF3H = EIF3H (UniProt O15372)
Outline: as §1

FAM105A = biological target: T3, FAM105A (UniProt Q9NUU6)
T3 sequence (whole entry): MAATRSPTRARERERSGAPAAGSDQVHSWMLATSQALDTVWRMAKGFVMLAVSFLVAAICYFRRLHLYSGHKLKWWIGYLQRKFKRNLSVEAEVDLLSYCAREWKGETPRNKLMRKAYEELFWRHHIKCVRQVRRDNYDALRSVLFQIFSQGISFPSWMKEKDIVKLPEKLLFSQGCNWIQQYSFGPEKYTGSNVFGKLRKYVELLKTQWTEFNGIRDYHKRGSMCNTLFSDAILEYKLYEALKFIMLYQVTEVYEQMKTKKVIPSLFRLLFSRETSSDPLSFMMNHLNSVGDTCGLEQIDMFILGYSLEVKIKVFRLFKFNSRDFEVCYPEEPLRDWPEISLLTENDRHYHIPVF
Outline: as §1

OTUB1 = OTUB1 (UniProt Q96FW1)
Outline: as §1

OTUD4 = biological target: T4, OTUD4 (UniProt Q01804)
T4 sequence (whole entry): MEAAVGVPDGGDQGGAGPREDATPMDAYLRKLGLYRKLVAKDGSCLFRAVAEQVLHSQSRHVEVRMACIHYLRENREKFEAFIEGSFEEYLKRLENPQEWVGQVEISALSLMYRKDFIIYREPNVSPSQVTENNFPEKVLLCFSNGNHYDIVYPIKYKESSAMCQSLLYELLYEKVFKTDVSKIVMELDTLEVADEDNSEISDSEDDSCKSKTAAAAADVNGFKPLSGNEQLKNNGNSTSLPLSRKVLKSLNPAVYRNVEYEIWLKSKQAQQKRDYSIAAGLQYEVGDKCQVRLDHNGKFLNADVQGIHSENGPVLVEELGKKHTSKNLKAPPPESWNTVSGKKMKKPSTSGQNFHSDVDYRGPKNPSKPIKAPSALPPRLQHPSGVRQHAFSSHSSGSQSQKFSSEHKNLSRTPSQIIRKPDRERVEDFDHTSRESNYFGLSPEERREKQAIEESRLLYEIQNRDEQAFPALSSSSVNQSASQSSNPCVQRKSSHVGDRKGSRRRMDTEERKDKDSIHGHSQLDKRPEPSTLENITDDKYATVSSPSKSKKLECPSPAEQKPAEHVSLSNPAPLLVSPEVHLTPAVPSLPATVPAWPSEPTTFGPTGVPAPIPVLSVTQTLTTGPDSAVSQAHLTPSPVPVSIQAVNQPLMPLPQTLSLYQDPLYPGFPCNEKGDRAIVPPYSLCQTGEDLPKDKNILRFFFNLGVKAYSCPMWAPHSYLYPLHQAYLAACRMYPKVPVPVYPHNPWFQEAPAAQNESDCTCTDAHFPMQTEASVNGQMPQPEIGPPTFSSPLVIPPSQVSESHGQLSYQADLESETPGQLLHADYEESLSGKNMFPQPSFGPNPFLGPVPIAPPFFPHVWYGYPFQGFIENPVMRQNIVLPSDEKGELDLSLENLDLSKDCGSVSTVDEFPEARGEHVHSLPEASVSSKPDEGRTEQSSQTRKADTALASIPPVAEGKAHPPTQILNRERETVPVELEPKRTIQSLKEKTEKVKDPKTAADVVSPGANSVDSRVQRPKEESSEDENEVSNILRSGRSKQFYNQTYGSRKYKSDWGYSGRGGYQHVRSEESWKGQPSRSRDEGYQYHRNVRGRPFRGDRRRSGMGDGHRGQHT
Outline: as §1

OTUD5 = biological target: T5, OTUD5 (UniProt Q96G74)
T5 sequence (whole entry): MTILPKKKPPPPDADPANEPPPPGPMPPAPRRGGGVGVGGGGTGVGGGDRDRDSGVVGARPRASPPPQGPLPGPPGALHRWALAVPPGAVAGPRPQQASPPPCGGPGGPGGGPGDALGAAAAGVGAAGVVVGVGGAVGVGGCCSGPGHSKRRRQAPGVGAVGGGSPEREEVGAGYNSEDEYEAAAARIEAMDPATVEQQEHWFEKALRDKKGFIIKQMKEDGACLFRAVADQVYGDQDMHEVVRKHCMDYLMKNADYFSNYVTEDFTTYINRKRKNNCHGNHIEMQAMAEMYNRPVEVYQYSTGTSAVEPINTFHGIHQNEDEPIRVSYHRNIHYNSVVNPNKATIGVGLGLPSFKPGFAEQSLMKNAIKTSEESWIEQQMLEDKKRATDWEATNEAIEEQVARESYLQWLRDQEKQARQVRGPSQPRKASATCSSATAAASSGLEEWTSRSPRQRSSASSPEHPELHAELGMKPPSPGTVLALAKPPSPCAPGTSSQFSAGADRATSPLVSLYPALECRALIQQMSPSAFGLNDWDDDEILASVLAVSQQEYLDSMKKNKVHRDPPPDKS
Outline: as §1

Measured: log2 ratio of Biotin-Ahx-Ub-VS probe labelling

ATXN3, sequence (P54252 whole entry): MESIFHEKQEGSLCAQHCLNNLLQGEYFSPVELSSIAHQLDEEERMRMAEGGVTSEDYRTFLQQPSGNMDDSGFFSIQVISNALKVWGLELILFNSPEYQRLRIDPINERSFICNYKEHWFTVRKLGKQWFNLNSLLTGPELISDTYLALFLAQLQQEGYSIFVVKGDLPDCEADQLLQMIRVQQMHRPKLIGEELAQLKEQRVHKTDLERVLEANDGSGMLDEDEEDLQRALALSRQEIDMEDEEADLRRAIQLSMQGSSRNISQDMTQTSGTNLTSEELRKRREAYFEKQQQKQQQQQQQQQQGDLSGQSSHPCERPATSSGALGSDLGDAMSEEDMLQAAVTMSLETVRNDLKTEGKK
EIF3H, sequence (O15372 whole entry): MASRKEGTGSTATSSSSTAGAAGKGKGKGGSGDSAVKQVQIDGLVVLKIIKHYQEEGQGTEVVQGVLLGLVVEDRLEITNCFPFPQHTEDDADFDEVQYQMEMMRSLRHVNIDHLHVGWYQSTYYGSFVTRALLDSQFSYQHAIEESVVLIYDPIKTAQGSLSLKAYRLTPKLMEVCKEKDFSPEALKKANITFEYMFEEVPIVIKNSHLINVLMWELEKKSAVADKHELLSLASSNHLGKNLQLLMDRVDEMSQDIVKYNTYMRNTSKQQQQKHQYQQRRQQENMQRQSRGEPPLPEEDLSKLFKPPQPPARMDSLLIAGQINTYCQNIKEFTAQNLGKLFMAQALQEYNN
OTUB1, sequence (Q96FW1 whole entry): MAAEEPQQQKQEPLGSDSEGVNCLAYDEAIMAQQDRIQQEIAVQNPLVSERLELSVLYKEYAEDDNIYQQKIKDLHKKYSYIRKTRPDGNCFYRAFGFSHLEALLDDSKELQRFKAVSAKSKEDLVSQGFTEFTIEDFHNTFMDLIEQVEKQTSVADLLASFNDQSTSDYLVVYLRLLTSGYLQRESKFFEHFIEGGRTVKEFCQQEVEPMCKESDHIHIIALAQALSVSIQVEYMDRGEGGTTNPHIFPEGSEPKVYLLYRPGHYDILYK
EIF3F, sequence (O00303 whole entry): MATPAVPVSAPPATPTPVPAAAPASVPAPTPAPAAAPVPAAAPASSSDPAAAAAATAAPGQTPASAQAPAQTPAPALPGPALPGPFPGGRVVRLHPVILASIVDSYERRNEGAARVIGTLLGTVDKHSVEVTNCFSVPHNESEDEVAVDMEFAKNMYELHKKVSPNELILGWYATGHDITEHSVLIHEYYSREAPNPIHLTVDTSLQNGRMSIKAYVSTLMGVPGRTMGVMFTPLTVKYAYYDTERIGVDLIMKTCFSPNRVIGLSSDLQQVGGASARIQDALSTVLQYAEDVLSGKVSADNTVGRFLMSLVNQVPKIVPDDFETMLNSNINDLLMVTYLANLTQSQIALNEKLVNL

Cl.O=C(CCl)N1CCCC(c2ncc[nH]2)C1 (centres undefined)
inactive: ALG13 0.0212 | ATXN3 -0.259 | BAP1 -0.246 | EIF3F -0.0106 | EIF3H 0.267 | FAM105A 0.0977 | OTUB1 -0.0773 | OTUD4 -0.288 | OTUD5 -0.22
